Measured values published in ChEMBL document CHEMBL2218924, “A broad activity screen in support of a chemogenomic map for kinase signalling research and drug discovery” (Biochem J, 2013).

Columns and labels:
[1] = target: T1, Serine/threonine-protein kinase 17A (Homo sapiens) (UniProt Q9UEE5); details: at 10 µM
T1 sequence (whole entry): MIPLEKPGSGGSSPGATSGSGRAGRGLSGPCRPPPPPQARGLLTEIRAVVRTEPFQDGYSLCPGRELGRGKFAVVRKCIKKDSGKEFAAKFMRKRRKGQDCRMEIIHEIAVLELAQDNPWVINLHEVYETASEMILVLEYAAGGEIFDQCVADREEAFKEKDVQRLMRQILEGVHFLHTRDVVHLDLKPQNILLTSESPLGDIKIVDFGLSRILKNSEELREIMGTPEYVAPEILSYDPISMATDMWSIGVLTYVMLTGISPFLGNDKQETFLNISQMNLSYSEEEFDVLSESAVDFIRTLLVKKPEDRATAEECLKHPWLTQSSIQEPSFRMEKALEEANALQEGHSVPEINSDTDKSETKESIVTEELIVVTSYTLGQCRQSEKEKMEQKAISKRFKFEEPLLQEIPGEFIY

[2] = target: T2, Dual specificity tyrosine-phosphorylation-regulated kinase 2 (Homo sapiens) (UniProt Q92630); details: at 1 µM
T2 sequence (whole entry): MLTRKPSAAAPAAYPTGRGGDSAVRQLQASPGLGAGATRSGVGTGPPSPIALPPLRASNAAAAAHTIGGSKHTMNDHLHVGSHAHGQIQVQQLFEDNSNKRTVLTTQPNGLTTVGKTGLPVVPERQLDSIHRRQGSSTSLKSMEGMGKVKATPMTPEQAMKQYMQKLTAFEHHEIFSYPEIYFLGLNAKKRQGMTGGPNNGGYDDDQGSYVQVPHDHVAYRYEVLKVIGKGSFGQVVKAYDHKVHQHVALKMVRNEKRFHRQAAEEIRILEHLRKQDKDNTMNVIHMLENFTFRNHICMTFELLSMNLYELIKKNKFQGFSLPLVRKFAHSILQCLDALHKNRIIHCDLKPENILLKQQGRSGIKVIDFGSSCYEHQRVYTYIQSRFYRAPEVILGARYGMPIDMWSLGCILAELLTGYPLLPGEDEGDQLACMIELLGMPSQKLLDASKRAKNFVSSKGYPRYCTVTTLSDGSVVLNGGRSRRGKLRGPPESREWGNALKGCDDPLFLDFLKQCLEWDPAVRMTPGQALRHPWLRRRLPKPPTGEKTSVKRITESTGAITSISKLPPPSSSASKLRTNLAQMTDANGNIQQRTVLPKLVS

[3] = target: T2, Dual specificity tyrosine-phosphorylation-regulated kinase 2 (Homo sapiens); details: at 10 µM
[4] = target: Epidermal growth factor receptor (Homo sapiens) (UniProt P00533); details: at 1 µM
[5] = target: Epidermal growth factor receptor (Homo sapiens) (UniProt P00533); details: at 10 µM
[6] = target: T3, Ephrin type-A receptor 1 (Homo sapiens) (UniProt P21709); details: at 1 µM
T3 sequence (whole entry): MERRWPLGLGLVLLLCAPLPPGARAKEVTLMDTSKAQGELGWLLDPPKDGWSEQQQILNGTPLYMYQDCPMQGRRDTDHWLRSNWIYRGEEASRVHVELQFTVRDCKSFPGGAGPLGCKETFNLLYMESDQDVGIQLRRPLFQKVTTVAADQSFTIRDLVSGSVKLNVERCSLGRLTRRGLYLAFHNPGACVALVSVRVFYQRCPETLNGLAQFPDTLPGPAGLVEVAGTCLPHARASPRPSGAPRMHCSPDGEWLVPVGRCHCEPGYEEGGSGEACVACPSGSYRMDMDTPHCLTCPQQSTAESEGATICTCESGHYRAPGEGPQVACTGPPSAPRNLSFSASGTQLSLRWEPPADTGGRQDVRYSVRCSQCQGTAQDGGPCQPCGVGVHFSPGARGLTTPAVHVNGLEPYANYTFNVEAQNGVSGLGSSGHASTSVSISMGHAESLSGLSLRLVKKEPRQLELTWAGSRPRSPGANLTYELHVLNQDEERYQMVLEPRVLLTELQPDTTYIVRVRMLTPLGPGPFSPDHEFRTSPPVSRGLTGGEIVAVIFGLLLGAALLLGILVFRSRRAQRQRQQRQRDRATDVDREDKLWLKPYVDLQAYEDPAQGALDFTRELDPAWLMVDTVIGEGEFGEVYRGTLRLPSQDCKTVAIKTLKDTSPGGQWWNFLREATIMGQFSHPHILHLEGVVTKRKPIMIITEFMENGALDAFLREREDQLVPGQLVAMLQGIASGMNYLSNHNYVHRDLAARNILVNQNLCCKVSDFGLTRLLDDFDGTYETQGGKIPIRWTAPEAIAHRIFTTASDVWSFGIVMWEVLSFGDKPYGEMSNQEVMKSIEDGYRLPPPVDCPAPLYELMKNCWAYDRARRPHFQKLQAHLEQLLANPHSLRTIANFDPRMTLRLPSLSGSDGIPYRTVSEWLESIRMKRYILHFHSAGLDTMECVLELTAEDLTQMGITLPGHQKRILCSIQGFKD

[7] = target: T3, Ephrin type-A receptor 1 (Homo sapiens); details: at 10 µM
[8] = target: Ephrin type-A receptor 2 (Homo sapiens) (UniProt P29317); details: at 1 µM
[9] = target: Ephrin type-A receptor 2 (Homo sapiens) (UniProt P29317); details: at 10 µM
[10] = target: T4, Ephrin type-A receptor 3 (Homo sapiens) (UniProt P29320); details: at 1 µM
T4 sequence (whole entry): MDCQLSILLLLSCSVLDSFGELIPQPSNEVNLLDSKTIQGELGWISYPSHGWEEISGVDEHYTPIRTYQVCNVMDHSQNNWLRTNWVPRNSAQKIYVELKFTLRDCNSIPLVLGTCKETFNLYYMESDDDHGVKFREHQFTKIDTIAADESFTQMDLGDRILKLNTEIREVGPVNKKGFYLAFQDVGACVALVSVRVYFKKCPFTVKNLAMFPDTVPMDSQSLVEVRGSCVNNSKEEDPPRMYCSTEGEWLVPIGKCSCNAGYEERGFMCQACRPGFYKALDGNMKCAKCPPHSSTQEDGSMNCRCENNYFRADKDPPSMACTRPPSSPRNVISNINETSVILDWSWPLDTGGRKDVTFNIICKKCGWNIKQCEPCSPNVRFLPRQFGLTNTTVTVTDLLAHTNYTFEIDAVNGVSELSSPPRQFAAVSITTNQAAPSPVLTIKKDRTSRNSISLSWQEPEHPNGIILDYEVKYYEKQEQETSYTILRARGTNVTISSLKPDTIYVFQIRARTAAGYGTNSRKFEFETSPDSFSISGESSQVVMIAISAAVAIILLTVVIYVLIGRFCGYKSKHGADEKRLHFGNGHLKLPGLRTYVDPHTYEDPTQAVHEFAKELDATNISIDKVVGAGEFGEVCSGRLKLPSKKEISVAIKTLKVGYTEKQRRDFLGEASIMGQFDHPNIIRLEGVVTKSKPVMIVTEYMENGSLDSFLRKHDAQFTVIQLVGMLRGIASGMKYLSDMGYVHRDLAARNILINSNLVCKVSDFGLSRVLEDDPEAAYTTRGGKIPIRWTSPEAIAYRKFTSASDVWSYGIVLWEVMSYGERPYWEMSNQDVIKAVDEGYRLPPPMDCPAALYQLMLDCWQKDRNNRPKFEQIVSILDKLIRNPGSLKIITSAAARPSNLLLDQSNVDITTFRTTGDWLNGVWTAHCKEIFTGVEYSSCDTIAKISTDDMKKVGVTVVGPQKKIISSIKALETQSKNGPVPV

[11] = target: T4, Ephrin type-A receptor 3 (Homo sapiens); details: at 10 µM
[12] = target: Ephrin type-A receptor 4 (Homo sapiens) (UniProt P54764); details: at 1 µM
[13] = target: Ephrin type-A receptor 4 (Homo sapiens) (UniProt P54764); details: at 10 µM
[14] = target: Ephrin type-A receptor 5 (Homo sapiens) (UniProt P54756); details: at 1 µM
[15] = target: Ephrin type-A receptor 5 (Homo sapiens) (UniProt P54756); details: at 10 µM
[16] = target: Ephrin type-A receptor 7 (Homo sapiens) (UniProt Q15375); details: at 1 µM
[17] = target: Ephrin type-A receptor 7 (Homo sapiens) (UniProt Q15375); details: at 10 µM
[18] = target: T5, Ephrin type-A receptor 8 (Homo sapiens) (UniProt P29322); details: at 1 µM
T5 sequence (whole entry): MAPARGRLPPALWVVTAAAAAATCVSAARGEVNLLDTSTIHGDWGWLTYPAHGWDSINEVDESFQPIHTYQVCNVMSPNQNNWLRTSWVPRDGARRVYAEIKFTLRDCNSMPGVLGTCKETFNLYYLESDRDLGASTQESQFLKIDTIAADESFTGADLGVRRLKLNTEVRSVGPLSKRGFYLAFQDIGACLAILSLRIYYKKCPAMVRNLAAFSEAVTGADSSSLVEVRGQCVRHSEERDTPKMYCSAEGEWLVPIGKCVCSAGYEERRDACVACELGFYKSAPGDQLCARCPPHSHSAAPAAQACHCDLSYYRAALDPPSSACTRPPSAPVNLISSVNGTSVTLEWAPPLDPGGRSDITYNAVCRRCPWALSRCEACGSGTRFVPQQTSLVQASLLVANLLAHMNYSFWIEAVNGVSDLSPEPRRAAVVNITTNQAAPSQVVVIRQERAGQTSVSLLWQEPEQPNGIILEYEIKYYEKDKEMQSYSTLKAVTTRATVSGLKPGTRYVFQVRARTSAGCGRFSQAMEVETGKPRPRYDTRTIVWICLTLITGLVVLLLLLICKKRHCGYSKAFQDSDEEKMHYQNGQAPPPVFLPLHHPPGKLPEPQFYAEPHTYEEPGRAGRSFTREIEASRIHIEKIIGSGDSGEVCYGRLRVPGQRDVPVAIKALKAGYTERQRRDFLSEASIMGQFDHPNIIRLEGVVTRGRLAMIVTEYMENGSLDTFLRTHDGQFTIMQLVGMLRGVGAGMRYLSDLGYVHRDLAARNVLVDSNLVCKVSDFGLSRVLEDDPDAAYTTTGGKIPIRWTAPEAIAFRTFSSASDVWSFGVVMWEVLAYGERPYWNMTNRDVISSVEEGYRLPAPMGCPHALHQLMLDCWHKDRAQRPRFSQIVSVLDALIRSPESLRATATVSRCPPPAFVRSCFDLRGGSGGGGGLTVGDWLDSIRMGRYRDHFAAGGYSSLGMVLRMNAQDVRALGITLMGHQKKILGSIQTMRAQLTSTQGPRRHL

[19] = target: T5, Ephrin type-A receptor 8 (Homo sapiens); details: at 10 µM
[20] = target: T6, Ephrin type-B receptor 1 (Homo sapiens) (UniProt P54762); details: at 1 µM
T6 sequence (whole entry): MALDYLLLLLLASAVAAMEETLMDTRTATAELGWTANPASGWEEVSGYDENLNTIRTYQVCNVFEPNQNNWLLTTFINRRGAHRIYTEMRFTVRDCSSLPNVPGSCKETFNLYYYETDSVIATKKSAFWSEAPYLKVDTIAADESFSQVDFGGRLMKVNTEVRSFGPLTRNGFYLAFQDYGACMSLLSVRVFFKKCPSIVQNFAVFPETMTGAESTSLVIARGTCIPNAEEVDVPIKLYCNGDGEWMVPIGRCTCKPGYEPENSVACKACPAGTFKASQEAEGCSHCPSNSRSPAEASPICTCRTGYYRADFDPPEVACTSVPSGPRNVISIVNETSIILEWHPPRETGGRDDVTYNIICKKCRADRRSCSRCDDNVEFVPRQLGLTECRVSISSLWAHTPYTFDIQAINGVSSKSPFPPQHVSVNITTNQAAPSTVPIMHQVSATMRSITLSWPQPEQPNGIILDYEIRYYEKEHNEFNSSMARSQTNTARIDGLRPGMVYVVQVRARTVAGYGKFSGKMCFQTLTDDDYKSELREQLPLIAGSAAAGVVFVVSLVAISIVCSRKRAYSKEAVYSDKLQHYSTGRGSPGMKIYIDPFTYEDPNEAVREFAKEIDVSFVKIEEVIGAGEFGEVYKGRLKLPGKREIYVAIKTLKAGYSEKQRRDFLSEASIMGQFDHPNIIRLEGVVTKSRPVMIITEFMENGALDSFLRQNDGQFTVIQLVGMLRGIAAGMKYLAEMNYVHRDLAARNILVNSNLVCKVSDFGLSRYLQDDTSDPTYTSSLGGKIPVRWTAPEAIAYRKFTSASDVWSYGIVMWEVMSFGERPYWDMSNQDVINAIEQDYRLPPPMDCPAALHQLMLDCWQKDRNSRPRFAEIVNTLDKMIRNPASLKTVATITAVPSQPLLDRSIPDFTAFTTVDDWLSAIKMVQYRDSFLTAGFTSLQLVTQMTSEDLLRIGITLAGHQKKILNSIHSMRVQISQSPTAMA

Chain of Ephrin type-A receptor 2 (Homo sapiens) (P29317 whole entry): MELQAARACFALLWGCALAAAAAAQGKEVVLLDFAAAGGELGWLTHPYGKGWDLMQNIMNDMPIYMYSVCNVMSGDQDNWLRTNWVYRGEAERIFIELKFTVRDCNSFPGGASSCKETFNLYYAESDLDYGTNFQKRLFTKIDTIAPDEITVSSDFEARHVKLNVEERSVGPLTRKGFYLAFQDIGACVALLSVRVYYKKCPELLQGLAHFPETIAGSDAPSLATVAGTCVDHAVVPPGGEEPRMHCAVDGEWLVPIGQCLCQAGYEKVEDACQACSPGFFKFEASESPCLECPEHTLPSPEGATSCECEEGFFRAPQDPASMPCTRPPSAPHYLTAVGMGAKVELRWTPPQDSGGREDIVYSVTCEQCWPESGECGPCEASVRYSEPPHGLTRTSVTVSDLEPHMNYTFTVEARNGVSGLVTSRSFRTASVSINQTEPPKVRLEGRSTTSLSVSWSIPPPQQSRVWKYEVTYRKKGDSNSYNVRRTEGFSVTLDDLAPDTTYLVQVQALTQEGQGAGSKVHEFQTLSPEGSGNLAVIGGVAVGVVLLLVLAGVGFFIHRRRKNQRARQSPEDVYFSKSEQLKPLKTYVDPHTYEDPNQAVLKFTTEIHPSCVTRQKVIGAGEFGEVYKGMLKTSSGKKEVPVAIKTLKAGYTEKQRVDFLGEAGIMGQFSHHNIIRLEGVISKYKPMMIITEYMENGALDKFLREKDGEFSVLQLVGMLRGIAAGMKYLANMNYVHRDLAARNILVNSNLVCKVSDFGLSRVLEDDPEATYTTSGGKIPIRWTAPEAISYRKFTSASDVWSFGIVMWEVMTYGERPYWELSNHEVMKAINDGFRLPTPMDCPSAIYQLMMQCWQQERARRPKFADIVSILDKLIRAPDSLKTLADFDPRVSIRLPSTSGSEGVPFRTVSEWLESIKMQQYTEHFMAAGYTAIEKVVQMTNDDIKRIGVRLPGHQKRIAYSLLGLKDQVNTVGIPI
Chain of Epidermal growth factor receptor (Homo sapiens) (P00533 whole entry): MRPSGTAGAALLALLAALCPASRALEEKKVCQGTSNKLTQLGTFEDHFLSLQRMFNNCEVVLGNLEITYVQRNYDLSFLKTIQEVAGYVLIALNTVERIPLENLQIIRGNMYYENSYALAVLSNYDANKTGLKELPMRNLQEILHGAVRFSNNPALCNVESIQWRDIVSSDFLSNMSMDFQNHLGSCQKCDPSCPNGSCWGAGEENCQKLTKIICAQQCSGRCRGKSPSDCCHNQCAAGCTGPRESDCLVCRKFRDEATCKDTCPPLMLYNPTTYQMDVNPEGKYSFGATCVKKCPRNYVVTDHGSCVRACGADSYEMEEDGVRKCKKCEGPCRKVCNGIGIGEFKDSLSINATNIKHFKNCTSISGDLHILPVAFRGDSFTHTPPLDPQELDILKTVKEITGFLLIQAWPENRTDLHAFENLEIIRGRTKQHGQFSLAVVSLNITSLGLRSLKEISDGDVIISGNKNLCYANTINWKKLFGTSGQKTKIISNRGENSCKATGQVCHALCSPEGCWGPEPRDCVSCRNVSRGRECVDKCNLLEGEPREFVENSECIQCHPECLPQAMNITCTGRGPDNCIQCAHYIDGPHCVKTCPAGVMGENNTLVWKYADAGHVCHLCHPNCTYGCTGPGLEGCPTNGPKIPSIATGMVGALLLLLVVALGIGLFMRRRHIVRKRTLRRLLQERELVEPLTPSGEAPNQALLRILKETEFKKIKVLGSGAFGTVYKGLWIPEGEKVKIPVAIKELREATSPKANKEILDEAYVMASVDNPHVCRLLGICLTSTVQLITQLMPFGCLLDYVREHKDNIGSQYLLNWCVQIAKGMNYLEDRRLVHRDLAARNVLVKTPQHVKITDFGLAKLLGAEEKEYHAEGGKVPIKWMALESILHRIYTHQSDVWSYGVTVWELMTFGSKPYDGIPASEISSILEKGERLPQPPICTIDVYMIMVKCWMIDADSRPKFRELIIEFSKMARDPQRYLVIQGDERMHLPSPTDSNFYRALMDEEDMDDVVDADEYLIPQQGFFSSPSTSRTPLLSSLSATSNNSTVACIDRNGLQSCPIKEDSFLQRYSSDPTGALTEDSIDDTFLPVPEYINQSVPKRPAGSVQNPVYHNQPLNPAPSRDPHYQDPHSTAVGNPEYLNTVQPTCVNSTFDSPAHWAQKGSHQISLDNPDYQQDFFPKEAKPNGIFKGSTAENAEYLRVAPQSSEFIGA
Chain of Ephrin type-A receptor 7 (Homo sapiens) (Q15375 28-998 limits assumed): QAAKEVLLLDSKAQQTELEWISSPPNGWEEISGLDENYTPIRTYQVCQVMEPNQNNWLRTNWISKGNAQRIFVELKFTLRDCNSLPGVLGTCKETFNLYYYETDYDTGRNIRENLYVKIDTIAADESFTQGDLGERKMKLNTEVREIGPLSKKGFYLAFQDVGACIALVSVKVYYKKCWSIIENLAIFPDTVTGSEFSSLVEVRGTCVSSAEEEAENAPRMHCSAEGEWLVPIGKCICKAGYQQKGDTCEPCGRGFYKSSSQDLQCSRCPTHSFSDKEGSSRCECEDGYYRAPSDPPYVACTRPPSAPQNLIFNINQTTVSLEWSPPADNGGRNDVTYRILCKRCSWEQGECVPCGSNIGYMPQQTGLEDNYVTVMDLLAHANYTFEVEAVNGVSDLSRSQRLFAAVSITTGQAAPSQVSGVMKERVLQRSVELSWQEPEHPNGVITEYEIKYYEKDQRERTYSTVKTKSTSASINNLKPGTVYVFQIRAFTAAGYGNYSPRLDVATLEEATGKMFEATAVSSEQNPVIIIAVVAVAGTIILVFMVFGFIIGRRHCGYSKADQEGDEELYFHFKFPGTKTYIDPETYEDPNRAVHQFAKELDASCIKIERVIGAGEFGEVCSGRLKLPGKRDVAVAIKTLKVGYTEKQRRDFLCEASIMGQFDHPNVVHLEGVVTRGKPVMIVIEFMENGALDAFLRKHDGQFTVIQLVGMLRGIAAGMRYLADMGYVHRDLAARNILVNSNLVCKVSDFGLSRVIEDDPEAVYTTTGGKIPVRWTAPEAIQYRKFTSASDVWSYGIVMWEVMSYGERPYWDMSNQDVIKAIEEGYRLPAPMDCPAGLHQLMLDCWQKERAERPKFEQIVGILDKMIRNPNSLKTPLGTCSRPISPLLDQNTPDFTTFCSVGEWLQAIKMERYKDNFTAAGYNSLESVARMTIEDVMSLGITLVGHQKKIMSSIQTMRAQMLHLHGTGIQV
Chain of Ephrin type-A receptor 5 (Homo sapiens) (P54756 whole entry): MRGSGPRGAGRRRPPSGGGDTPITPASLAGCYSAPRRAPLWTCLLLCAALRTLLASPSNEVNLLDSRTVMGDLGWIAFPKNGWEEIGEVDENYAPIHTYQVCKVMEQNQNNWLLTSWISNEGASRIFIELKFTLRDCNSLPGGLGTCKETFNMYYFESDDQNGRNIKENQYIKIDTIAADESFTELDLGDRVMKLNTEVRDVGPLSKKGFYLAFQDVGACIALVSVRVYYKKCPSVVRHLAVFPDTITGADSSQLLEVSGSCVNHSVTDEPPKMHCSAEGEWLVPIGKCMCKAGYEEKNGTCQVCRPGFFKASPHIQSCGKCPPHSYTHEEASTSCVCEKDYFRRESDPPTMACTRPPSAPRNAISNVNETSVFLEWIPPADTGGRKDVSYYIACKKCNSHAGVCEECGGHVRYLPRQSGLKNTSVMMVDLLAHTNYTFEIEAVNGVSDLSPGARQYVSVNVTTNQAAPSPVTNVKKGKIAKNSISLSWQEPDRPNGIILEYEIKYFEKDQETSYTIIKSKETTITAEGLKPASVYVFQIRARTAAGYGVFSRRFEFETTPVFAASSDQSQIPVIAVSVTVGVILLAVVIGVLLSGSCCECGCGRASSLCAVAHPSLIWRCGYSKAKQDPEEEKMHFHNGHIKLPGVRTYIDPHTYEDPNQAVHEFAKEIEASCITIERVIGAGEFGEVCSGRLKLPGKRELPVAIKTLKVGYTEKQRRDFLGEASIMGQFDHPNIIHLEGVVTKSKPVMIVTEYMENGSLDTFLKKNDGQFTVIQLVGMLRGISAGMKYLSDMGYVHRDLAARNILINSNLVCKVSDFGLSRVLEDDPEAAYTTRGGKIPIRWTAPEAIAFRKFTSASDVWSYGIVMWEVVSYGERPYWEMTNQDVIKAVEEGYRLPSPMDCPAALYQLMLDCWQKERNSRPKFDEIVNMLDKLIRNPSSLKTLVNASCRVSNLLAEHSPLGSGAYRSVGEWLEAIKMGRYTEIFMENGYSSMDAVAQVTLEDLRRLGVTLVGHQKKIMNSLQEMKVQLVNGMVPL

| SMILES | residual activity [1] | residual activity [2] | residual activity [3] | residual activity [4] | residual activity [5] | residual activity [6] | residual activity [7] | residual activity [8] | residual activity [9] | residual activity [10] | residual activity [11] | residual activity [12] | residual activity [13] | residual activity [14] | residual activity [15] | residual activity [16] | residual activity [17] | residual activity [18] | residual activity [19] | residual activity [20] |
| --- | --- | --- | --- | --- | --- | --- | --- | --- | --- | --- | --- | --- | --- | --- | --- | --- | --- | --- | --- | --- |
| O=C(Nc1cccc(Nc2nccc(Nc3cccc(C(F)(F)F)c3)n2)c1)C1CC1 | 10% | 95% | 96% | 61% | 19% | 22% | 22% | 79% | 19% | 95% | 47% | 102% | 92% | 99% | 80% | 81% | 43% | 97% | 67% | 62% |
| c1ccc2c(-c3ccncc3)c[nH]c2c1 | 60% | 77% | 21% | – | – | 87% | 69% | 104% | 92% | 106% | 92% | 109% | 98% | 102% | 111% | 99% | 84% | 96% | 92% | 108% |
| O=[N+]([O-])c1ccc(-c2nc(-c3ccc(F)cc3)c(-c3ccncc3)[nH]2)cc1 | 104% | 100% | 91% | 87% | 95% | 83% | 92% | 89% | 97% | 99% | 90% | 105% | 107% | 100% | 94% | – | 101% | 93% | – | 103% |
